An excerpt weighted towards active compounds, which were near 2.8% of everything screened.
PI5P4Ka inh: blocks human PI5P4K alpha kinase activity; P48426; PI5P4Kalpha enzyme, ADP-Glo luminescence, 60 min; hits give low values; max response, %; hit rate 1.2% among 330,000; AID 652105; active = max response of -50% or lower; inconclusive = between -30% and -50%; inactive = -30% or higher; note: value at the top dose of about 77 µM; % is set by controls: 0 for no effect and ±100 for the full control effect
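Luminescence from ADP-Glo served as readout of PI5P4Kalpha activity in a qHTS format. Reaction: enzyme, substrate, compound, ATP at 5 microM final, 60 min at RT.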
POLI inh: DNA polymerase iota (human) inhibition; hit rate 1% among 390,000; AID 588590; Pol iota fluorescent replication assay, 10 min; Q9UNA4; Potency, µM (titrated, usually from 115 µM), without a hit: at the top dose activity, negative = inhibition, most hits filed as inhibitors; note: potency is the fitted concentration of half-maximal effect
Target sequence (Q9UNA4 whole entry, looked up): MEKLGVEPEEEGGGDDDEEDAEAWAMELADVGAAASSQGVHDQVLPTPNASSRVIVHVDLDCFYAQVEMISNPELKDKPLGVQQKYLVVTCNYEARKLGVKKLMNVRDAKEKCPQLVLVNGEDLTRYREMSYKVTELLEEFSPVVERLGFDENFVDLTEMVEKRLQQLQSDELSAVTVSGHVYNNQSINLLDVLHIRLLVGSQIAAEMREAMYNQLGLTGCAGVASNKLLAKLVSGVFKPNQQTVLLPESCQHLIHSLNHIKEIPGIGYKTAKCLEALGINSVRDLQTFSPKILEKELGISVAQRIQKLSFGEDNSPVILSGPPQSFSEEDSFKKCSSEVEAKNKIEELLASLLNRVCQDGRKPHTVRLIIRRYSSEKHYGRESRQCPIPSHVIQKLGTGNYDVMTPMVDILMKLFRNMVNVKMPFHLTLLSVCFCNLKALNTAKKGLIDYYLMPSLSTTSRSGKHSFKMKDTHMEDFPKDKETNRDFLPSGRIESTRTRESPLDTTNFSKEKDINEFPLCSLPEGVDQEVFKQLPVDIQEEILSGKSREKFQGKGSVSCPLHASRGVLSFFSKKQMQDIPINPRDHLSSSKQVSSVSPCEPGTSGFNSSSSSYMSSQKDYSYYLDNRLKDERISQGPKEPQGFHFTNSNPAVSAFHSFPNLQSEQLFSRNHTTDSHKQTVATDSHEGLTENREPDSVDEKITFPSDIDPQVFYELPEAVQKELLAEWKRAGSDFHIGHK
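Fluorescent replication assay read twice, at 0 min and 10 min after adding 50 nM (final) substrate. Enzyme (10 nM) and compounds were first incubated 15 min at room temperature; enzyme-free buffer wells were negative controls.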
Pol eta inh: DNA polymerase eta (human) inhibition | Potency, µM (titrated, usually from 114 µM), inactives show at the highest dose activity change, negative = inhibition, most hits filed as inhibitors | recombinant Pol eta, fluorescent DNA replication assay | hit rate 1.2% among 390,000; note: potency is the fitted concentration of half-maximal effect; % is set by controls: 0 for no effect and ±100 for the full control effect
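Fluorescent replication assay: 50 nM final substrate added after a 15 min room-temperature compound preincubation with 10 nM enzyme. Signal taken at 0 min and again at 10 min.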
Pol beta inh: blocks human DNA polymerase beta activity | P06746 | Pol beta primer extension/strand displacement, fluorescence kinetic | Potency, µM (series often up to 114 µM), for the others: at the top dose activity change, negative = inhibition, actives largely listed as inhibitors | hit rate 1.3% among 340,000; note: potency is the fitted concentration of half-maximal effect; % is set by controls: 0 for no effect and ±100 for the full control effect
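10 nM enzyme + cpd, 15 min RT; start with substrate 50 nM final; read 0 min and after 10 min RT. Corrected, normalized data; 4-parameter Hill curve fit.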
POLK inh: inhibitors of human DNA polymerase kappa. purified Pol kappa, fluorescent DNA synthesis assay, 10 min. Q9UBT6. Potency, µM (top dose mostly 107 µM), inactives show at the top dose activity, negative = inhibition, usual class: inhibitors. AID 588579. hit rate 0.53% among 400,000; note: potency is the fitted concentration of half-maximal effect; % is set by controls: 0 for no effect and ±100 for the full control effect
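Fluorescent qHTS in 1536-well format: enzyme (10 nM) and compound sat 15 min at room temperature before 50 nM substrate (final) was added. Signal taken at 0 and 10 min; no-enzyme buffer wells were negative controls.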
FEN1 inhibitor: inhibitors of human flap endonuclease 1; Recombinant FEN1 flap cleavage, fluorescence, 15 min; Potency, µM (series often up to 114 µM), without a hit: at the highest dose activity change, negative = inhibition, usual class: inhibitors; hit rate 0.35% among 390,000; P39748; note: potency is the fitted concentration of half-maximal effect; % is set by controls: 0 for no effect and ±100 for the full control effect; nearly all actives have a fitted effect of over 65% in size
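Reaction started by adding substrate (50 nM final) to 10 nM enzyme after 15 min room-temperature compound preincubation. Reads at 0 and 15 min, with data normalized and fitted to a four-parameter Hill equation.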
Active calls of the source: *; ? = inconclusive; / = not tested or not shown; ! = not active in a repeat; [ ] = another dose, or the depositor's remark. Unless noted, calls come from the whole dose curve; as a rule, active = well fitted curve in the direction sought with a large enough effect; inconclusive = small, poorly fitted or top-dose-only effect, or another doubt; inactive = no such curve, though single readings can be large; an effect the other way counts as inactive or inconclusive.

SMILES	PI5P4Ka inh	POLI inh	Pol eta inh	Pol beta inh	POLK inh	FEN1 inhibitor
Cc1ccc(-n2sc3ccccc3c2=O)cc1	-104.1*	-2.7%	-18.7%	34.4%	-6.7%	-18.4%
CCOC(=O)c1c(C)n(-c2ccccc2)c2ccc(OC(=O)c3cc(OC)cc(OC)c3)cc12	/	22.5%	-15.9%	-1.7%	-15.8%	-1.7%
Cc1ccc(-n2sc3cc(F)ccc3c2=O)c(C)c1	-87.2*	/	-12.6%	/	/	/
NC(Cc1cccc(-c2ccccc2CP(=O)(O)O)c1)C(=O)O (centres undefined)	/	6.7%[58.9 µM]	-0.4%[57.1 µM]	0.8%[57.1 µM]	-6.5%[60.1 µM]	?
O=c1cccccc1NCc1ccccc1	-6.3	36.7%	6.2%	22.5%	-21.0%	-8.2%
CCOC(=O)C(=O)Nc1ccc(S(=O)(=O)Nc2nccc(C)n2)cc1	2.2	/	?	/	/	/
CC(=O)Nc1cccc(/C(C)=N/Nc2ccc(S(=O)(=O)Nc3ccccc3C(=O)O)cc2[N+](=O)[O-])c1	-72.3*	?	22.4µM*	/	-13.3%	79.4µM*
COc1ccc(-c2nc(-c3cccs3)c(-c3cccs3)[nH]2)cc1OC	-3.5	-7.8%	-13.3%	89.1µM*	-23.0%	-20.1%
Cc1ccc(/C=C/C(=O)NCC2COc3ccccc3O2)o1 (centres undefined)	-69.9*	35.0%	-14.0%	80.1%	-7.6%	-0.4%
Cc1c(NC(=O)NC(=O)c2ccc(F)cc2)c(=O)n(-c2ccccc2)n1C	-4.0	-0.6%	-3.6%	6.5%	-2.1%	-20.1%
CCCCCCCCCCCCCCCC[n+]1ccc(C)cc1	/	12.2%	/	/	-13.9%	?
COc1cc(/C=N/Nc2ccccc2[N+](=O)[O-])cc(OC)c1O	5.6	60.0%	-10.2%	2.4%	5.2%	2.1%
Cc1cc(C)cc(C(=O)NCC(=O)OCC(=O)N2c3ccccc3NC(=O)C2(C)C)c1	-5.6	-25.6%	-12.3%	14.1µM*	-1.8%	-10.8%
COc1ccc(/C=C2\SC(=S)N(C(Cc3ccccc3)C(=O)O)C2=O)cc1 (centres undefined)	3.1	-1.9%	4.5%	-11.7%	-9.0%	-6.5%
O=C(N/N=C/c1cccc([N+](=O)[O-])c1)c1cc(-c2ccc3c(c2)OCO3)n[nH]1	-21.1	?	17.8µM*	-23.3%	?	-24.1%
O=C(O)c1cc(O)c2c(c1)[C@@H]([C@H]1c3cc(C(=O)O)cc(O)c3C(=O)c3c(O[C@@H]4O[C@H](CO)[C@@H](O)[C@H](O)[C@H]4O)cccc31)c1cccc(O[C@@H]3O[C@H](CO)[C@@H](O)[C@H](O)[C@H]3O)c1C2=O	-110.9*	-93.7%	0.794µM*	/	1.26µM*	3.16µM*
O=C(Nc1ccc(S(=O)(=O)Nc2ncccn2)cc1)c1nn(Cc2ccccc2)c(=O)c2ccccc12	-24.3	?	79.4µM*	?	-19.3%	-3.1%
COc1cc2c(NC3CCN(C)CC3)nc(N3CCCN(C)CC3)nc2cc1OCCOCCN1CCCC1	/	-15.8%	/	/	-16.4%	20µM*
O=C1/C(=C\c2ccco2)SC(=S)N1C1CCCCC1	/	/	/	44.7µM*	/	/
O=C(O)c1cccc(N/N=C/c2cn(-c3ccccc3)nc2-c2cccs2)c1	-17.6	61.0%	79.4µM*	?	-17.6%	-10.9%
COc1cc2c(NC3CCN(C)CC3)nc(N3CCCN(C)CC3)nc2cc1OCCCCCN(C)C	/	?	/	/	-14.4%	22.4µM*
CN(C)S(=O)(=O)N(CC(=O)NCCSCc1ccccc1)c1ccccc1	?	?	?	35.5µM*	?	-2.7%
CCOc1ccc(NC(=O)Cn2cc(S(=O)(=O)c3ccc(C)cc3)c(=O)c3cc(F)ccc32)cc1	/	57.1%	-1.9%	0.6%	-3.3%	-0.8%
CCN(CC)C(=O)CC(c1ccc(OC)cc1)c1c(OC)cc(OC)c2c(-c3ccccc3)cc(=O)oc12 (centres undefined)	/	?	/	/	79.4µM*	-31.7%
O=C(N=Nc1c(O)[nH]c2ccccc12)c1cccc(S(=O)(=O)Nc2ccccc2Cl)c1	-21.7	3.4%	-4.4%	2.5%	-10.0%	0.2%
SMILES	PI5P4Ka inh	POLI inh	Pol eta inh	Pol beta inh	POLK inh	FEN1 inhibitor
O=c1c(-c2ccc(O)cc2O)coc2cc(O)cc(O)c12	-7.6	?	?	31.6µM*	?	2.7%
CCOC(=O)c1sc(N)c(C(=O)OCC)c1COC(=O)C1CC(=O)N(Cc2ccco2)C1 (centres undefined)	-4.3	2.8%	-4.8%	-14.7%	-4.4%	6.0%
O=S(=O)(c1cnc2ccccc2c1)N1CCN(c2nc(-c3cccs3)nc3ccccc23)CC1	/	12.2%	/	/	-7.2%	17.7%
C[C@@H]1O[C@@H](OC[C@H]2O[C@@H](Oc3c(-c4ccc(O)c(O)c4)oc4cc(O)cc(O)c4c3=O)[C@H](O)[C@@H](O)[C@@H]2O)[C@H](O)[C@H](O)[C@H]1O	-1.2	9.0%	-10.3%	8.91µM*	23.8µM*!	-2.2%
O=C1c2ccccc2S(=O)(=O)c2cc(-c3nn[nH]n3)ccc21	-73.5*	/	-19.6%	/	/	/
CC(Oc1ccc(O)cc1)(P(=O)(O)O)P(=O)(O)O	/	/	/	/	12.6µM*	/
COc1ccccc1NC(=O)CCNS(=O)(=O)c1ccc2[nH]c(=O)oc2c1	-12.1	?	25.1µM*	-10.4%	?	-21.4%
O=C1NN(c2ccccc2)C(=O)C1=Cc1ccccc1O	-5.0	/	7.5%	/	/	/
COc1ccc(Nc2cc(C)nc(N3CCOCC3)n2)cc1	-1.0	31.6µM*	3.9%	24.0%	-10.3%	-1.6%
CC(/C=N/NC(=O)c1ccc(Br)cc1)=C\c1ccccc1	/	?	-10.6%	22.4µM*	0.5%[60.1 µM]	-27.1%
CCCCc1cc(=O)oc2cc(C)cc(OC(C)C(=O)NC(Cc3c[nH]c4ccc(O)cc34)C(=O)O)c12 (centres undefined)	0.6	-19.7%	-0.3%	-29.5%	-21.2%	1.2%
CC1CN(C(=S)Nc2ccccc2C(F)(F)F)CC(C)O1 (centres undefined)	-3.1	22.7%	-17.4%	38.9%	-15.5%	-2.0%
CCCCSc1n[nH]c(=S)c2nc[nH]c12	-62.6*	?	-11.1%	/	-9.3%	10.2%
CCN(CC)c1ccc(NC(=O)C2CCN(c3nnc(-n4cccc4)s3)CC2)c(C)c1	/	?	1.6%	25.1µM*	-9.0%	14.4%
C#Cc1ccc([C@@H]2C=C(C(=O)NCc3ccccc3)O[C@H](OCCCCO)C2)cc1	-63.8*	50.1µM*	44.7µM*	/	?	-3.6%
CN(C)c1ccc(C=c2c3ccccc3n3c2c2ccccc2[n+]3C)cc1	-75.0*	?	?	/	-18.9%	31.6µM*
O=C1CSC(=S)N1/N=C/c1ccc(O)c(O)c1O	-95.3*	-102.7%	0.708µM*	0.316µM*	0.708µM*	2.82µM*
Cc1ccc(C2C3=C(CCCC3=O)Nc3[nH]c(=S)[nH]c(=O)c32)cc1 (centres undefined)	/	?	2.1%	7.2%	-19.6%	-5.0%
COc1ccc(NC(=O)C2CCCO2)cc1 (centres undefined)	/	18.4%	-4.2%	-0.4%	0.4%	19.7%
N=C1S/C(=C\c2ccco2)C(=O)N1c1nccs1	-15.7	?	?	?	-36.2%	-25.1%
O=C(N/N=C/c1c[nH]c2ccccc12)c1ccc(O)c(O)c1	?	?	?	44.7µM*	?	7.6%

Screening results from PubChem.
